20 compounds from PubChem BioAssay (NCATS) can be followed below.

In one experiment the test system is CRL-7250. As to the kind of experiment: Cytotoxic Profiling of Annotated Libraries Using Quantitative High-Throughput Screening (AID 1296008). Also: potency is read from the fitted curve at half-maximal effect. As to max response: % is scaled to controls: 0 for no effect and ±100 for the full control effect. As to conditions: Five cell lines viability, CellTiter-Glo ATP luminescence, 48-72 h; max response: stronger effect = lower value. A digest of the protocol: (§1)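 Cells exposed to compounds for 48 or 72 hr at 37 degrees Celsius. Viability read as ATP-coupled luminescence with CellTiter-Glo after 10 min at room temperature.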
(In general: ATP-based viability assays read luminescence as a measure of living cells.)

In the next experiment the test system is HEK293. Described as above. As to conditions: Five cell lines viability, CellTiter-Glo ATP luminescence, 48-72 h; max response: stronger effect = lower value. Put shortly: as §1
The subject of experiment [1] is HaCat. The experiment is described as above. To be noted: Five cell lines viability, CellTiter-Glo ATP luminescence, 48-72 h; max response: stronger effect = lower value. A digest of the protocol:
as §1

The subject of another experiment is KB-3-1. The description is as above. To be noted: Five cell lines viability, CellTiter-Glo ATP luminescence, 48-72 h; max response: stronger effect = lower value. Put shortly: as §1
In the next experiment the test system is NIH3T3. Described as above. To be noted: Five cell lines viability, CellTiter-Glo ATP luminescence, 48-72 h; max response: stronger effect = lower value. Put shortly: as §1
For experiment [2], the system named is HACAT. As to the kind of experiment: qHTS assay to identify novel small-molecules to repurpose for Merkel cell carcinoma treatment (AID 1296009). As to conditions: MCC and control cell lines, CellTiter-Glo viability, 72 h; at 44.8 µM (top of the series) unless noted. A digest of the protocol: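 Cells were incubated with compound for 72 hr at 37 degree celsius before CellTiter-Glo addition. Luminescence was normalized with no-cell wells as full cytotoxicity and DMSO as baseline.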
A general note: qHTS replaces the single test concentration by a dilution series.

Where “and” joins values, the source holds several entries; their conditions need not be identical. Identical values can stand only once. Inconclusive results are not listed. A number with no mark means an inactive call. Calls of active or inactive are those of the source. Calls follow the shape of the dose curve; as a rule, active = well fitted inhibition curve with a large enough effect; inconclusive = small, poorly fitted or top-dose-only effect; inactive = flat fitted curve, though single readings scatter.
Also: nearly all actives have a fitted effect of over 60% in size.

For the compound `OC(CCCN1CCCCC1)(c1ccccc1)c1ccccc1`, the max response in the experiment on CRL-7250 is -11.1%; with HEK293, -39.9%; in the experiment on HaCat [1], -16%; with KB-3-1, -5.63%; with NIH3T3 it was -14.5%.
Take `CCC(=O)O[C@H]1[C@H](O[C@@H]2[C@@H](C)[C@H](O[C@H]3C[C@@](C)(OC)[C@@H](O)[C@H](C)O3)[C@@H](C)C(=O)O[C@H](CC)[C@@](C)(O)[C@H](O)[C@@H](C)C(=O)[C@H](C)C[C@@]2(C)O)O[C@H](C)C[C@@H]1N(C)C`: the max response was 0.377% in the experiment with CRL-7250, 0.29% in the experiment on HaCat [1], 2.69% in the experiment with KB-3-1 and 1.01% with NIH3T3. In addition, in the experiment on HEK293, the call was inactive.
For `Cc1ccc(/C=N/n2c(-c3ccccc3)csc2=S)cc1`, the max response with CRL-7250 is -8.42%; in the experiment on HEK293, 1.19%; in the experiment on KB-3-1 it was -9.01%; in the experiment with NIH3T3, -3.86%. Besides, the result with HaCat [1] and with HACAT [2] was inactive.
Take `Cc1cc(O)c2c(O)c3c(O)cccc3cc2c1`: the call in the experiment with CRL-7250, in the experiment with HaCat [1] and in the experiment on HACAT [2] was inactive. Further, the max response with HEK293 is -2.16%; in the experiment on KB-3-1, -20.5%; in the experiment on NIH3T3 it was -2.19%.
Take `CCCC(=O)O[C@]1(C(=O)COC(=O)CC)CC[C@H]2[C@@H]3CCC4=CC(=O)CC[C@]4(C)[C@H]3[C@@H](O)C[C@@]21C`: the max response in the experiment on CRL-7250 is 1.61%; in the experiment with HEK293 it was 3.26%; in the experiment on KB-3-1, -1.68%; in the experiment with NIH3T3, 1.36%. The call in the experiment with HaCat [1] was inactive. In addition, in the experiment on HACAT [2], the outcome is “inactive [at 17.4 µM]”.
Consider `C[C@@H](C1=C(CCN(C)C)Cc2ccccc21)c1ccccn1`, for which the result in the experiment on CRL-7250, with HaCat [1] and in the experiment with HACAT [2] was inactive. The max response is -25.1% in the experiment on HEK293, -6.09% with KB-3-1 and 1.99% in the experiment on NIH3T3.
Turning to `O=C(OCC(COC(=O)c1cccnc1)(COC(=O)c1cccnc1)COC(=O)c1cccnc1)c1cccnc1`, the outcome in the experiment on CRL-7250, in the experiment with HaCat [1], with NIH3T3 and in the experiment on HACAT [2] was inactive. The results for the max response in the experiment on HEK293 and in the experiment on KB-3-1 were -3.93% and -20.2%, respectively.
For `O=C(O)c1ccccc1Nc1cc(Cl)ccc1C(=O)O`, the max response was 2.83% in the experiment with CRL-7250, -2.68% in the experiment with HEK293, -6.82% with KB-3-1 and -15.4% with NIH3T3. Also, the compound was called inactive in the experiment on HaCat [1]. For the same compound, in the experiment on HACAT [2], the outcome is “inactive [at 17.4 µM]”.
For `C[N+]1(C)CCC(OC(=O)C(O)(c2ccccc2)C2CCCC2)C1` (stereo not drawn), the max response in the experiment with CRL-7250 was 2.29%; in the experiment with HEK293 it was -9.88%; in the experiment with KB-3-1, -6.32% and -2.46%; with NIH3T3 it was -0.313%. For the same compound, the compound was called inactive in the experiment with HaCat [1] and with HACAT [2].
In the case of `CCCCCC[C@@H](CCC)C(=O)O`, the max response is -4.37% in the experiment with CRL-7250 and -12.3% in the experiment on KB-3-1. Also, the compound was classed as inactive in the experiment on HEK293, with HaCat [1], in the experiment on NIH3T3 and in the experiment with HACAT [2].
For the compound `CCO[C@H](Cc1ccc(OCCc2ccc(OS(C)(=O)=O)cc2)cc1)C(=O)O`, the max response in the experiment on CRL-7250 was -4.09%; in the experiment on HEK293, -6.35%; with KB-3-1, -10.5%; with NIH3T3 it was -1.31%. For the same compound, the compound was called inactive in the experiment with HaCat [1] and in the experiment with HACAT [2].
Consider `CC(C(=O)O)c1ccc(/C=C2\CCCCC2=O)cc1` (stereo not drawn), for which the max response in the experiment with CRL-7250 is 1.18%; in the experiment with HEK293, -12.2%; with NIH3T3, 3.05%. Besides, the result with HaCat [1], with KB-3-1 and with HACAT [2] was inactive.
For the compound `CN1C(CSCC(F)(F)F)Nc2cc(Cl)c(S(N)(=O)=O)cc2S1(=O)=O` (stereo not drawn), the max response in the experiment on CRL-7250 is -17.8%; with HEK293, 1.71%; in the experiment with HaCat [1] it was 4.02%; in the experiment with KB-3-1, 38.2%. Further, the result in the experiment with NIH3T3 was inactive.
Consider `Cc1cccc(C)c1NC(=O)c1cc(S(N)(=O)=O)c(Cl)cc1O`, for which the compound was classed as inactive in the experiment on CRL-7250, in the experiment with HEK293, in the experiment on HaCat [1] and in the experiment on HACAT [2]. Moreover, the max response was -20.9% in the experiment with KB-3-1 and -1.69% in the experiment on NIH3T3.
For `O=C(Oc1ccccc1)c1cccc(C(=O)Oc2ccccc2)c1`, the max response was -12.1% with CRL-7250, 3.23% with HEK293, -6.63% in the experiment on KB-3-1 and -5.12% in the experiment on NIH3T3. Besides, in the experiment with HaCat [1], the outcome was inactive. Moreover, the outcome in the experiment with HACAT [2] was “inactive [at 92 µM]”.
With `CCCCCOc1ccc(C2SC(=O)NC2=O)cc1OCC` (stereo not drawn), the max response was -3.49% in the experiment with CRL-7250 and 3.99% in the experiment with HEK293. Further, the call with HaCat [1], in the experiment on KB-3-1, with NIH3T3 and in the experiment on HACAT [2] was inactive.
In the case of `CC(C)C[C@@H]1[C@H](c2ccccc2)OC(=O)N1CCCN1CCCCCC1`, the max response in the experiment on CRL-7250 was -2.82%; with HaCat [1], -13.9%; in the experiment with NIH3T3 it was -3.61%. Further, in the experiment on HEK293, the Potency was 23.7 µM (active).
For `CCOc1c(N2CCOCC2)cnn(C)c1=O`, the results for the max response with CRL-7250, in the experiment on HaCat [1] and in the experiment on NIH3T3 were -1.71%, -2.94% and -0.145%, respectively. In the experiment on HEK293, the call was inactive.
For `CCC(C(=O)NC(=O)NC(C)=O)c1ccccc1` (stereo not drawn), the max response in the experiment on CRL-7250 is 2.16%; with HEK293, -0.744%; with KB-3-1, 0.82%; in the experiment on NIH3T3 it was -7.72%. The call with HaCat [1] and in the experiment with HACAT [2] was inactive.
For the compound `CC(=O)N[C@@H](CCC(N)=O)C(=O)O`, the max response in the experiment with CRL-7250 is -5.46%; in the experiment with KB-3-1 it was -6.88%; in the experiment with NIH3T3, -1.83%. Also, the result in the experiment with HEK293, in the experiment with HaCat [1] and in the experiment on HACAT [2] was inactive.
